These results are taken from ChEMBL document CHEMBL3988442, “University of Dundee, Small-Polar-MMV Screening Library” (2021).

About 65 (0.1%) of roughly 65,000 compounds showed an effect of 50% or more. The full list was thinned out, with strong results kept by preference.

Sequence of Tryptophan--tRNA ligase (Mycobacterium tuberculosis (strain ATCC 25618 / H37Rv)) (P9WFT3 whole entry): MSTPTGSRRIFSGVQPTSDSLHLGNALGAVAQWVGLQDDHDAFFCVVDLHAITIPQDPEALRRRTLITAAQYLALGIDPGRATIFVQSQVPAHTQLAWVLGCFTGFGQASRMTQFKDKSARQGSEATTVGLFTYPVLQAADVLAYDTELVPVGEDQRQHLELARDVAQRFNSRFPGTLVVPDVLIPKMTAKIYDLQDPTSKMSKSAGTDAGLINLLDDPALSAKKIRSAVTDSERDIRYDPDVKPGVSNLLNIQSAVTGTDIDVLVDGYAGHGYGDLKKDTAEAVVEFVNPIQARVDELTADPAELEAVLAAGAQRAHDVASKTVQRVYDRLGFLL

The assay addresses Tryptophan--tRNA ligase (Mycobacterium tuberculosis (strain ATCC 25618 / H37Rv)) (UniProt P9WFT3). Put plainly: Biochemical assay for Mt-TrpRS. Format: functional. The note with it: 10 µM. Also noted: scale not given: direction of the effect not stated beside the values.
With `CC(C)c1cc(C(=O)N2CCN(CC3CC3)[C@@H]3CS(=O)(=O)C[C@@H]32)no1`, the Percent Effect was -4.85%. In the case of `Cc1nn(C)c(N(C)C)c1CNCCS(C)(=O)=O`, the Percent Effect is 57.4%. As for `CN(Cc1ccccc1)C(=O)CN1CCCC(Cn2cncn2)C1` (stereo unspecified), the Percent Effect stood at 5.08%.

With `Cn1cnnc1C1CCN(C(=O)c2cc3c(s2)CCC3)CC1`, the Percent Effect is -1.59%. Under `O=C(NCc1ccccc1)N1C[C@H]2CCN[C@H]2C1` stands 2.62%; under `CC(C)c1nn(C)c(N2CCOCC2)c1CNCC(=O)N(C)C`, 4.97%.

On to `Cc1cccc(C)c1OCCC(=O)N1CCC(c2nncn2C)CC1`, for which the Percent Effect was 3.92%. With `c1ccc(Cc2nnc(CN3CCCCC3Cn3cncn3)o2)cc1` (stereo unspecified), the Percent Effect stood at -0.0684%. As for `Cc1ncsc1C(=O)NC1CCN(CCCC#N)CC1`, the Percent Effect stood at -4.15%.

Consider `CCCc1noc(CN2CCN(c3nccs3)CC2)n1`, for which the Percent Effect was determined as 2.03%. Under `Fc1ccc(-c2nc(CN3CCCC3Cn3cncn3)co2)cc1` (stereo unspecified) stands 53.9%; under `CC(C)N1CCCC2(CCN(Cc3noc(C4CCCC4)n3)C2)C1=O` (stereo unspecified), 54.2%. Under `Cc1cccc(COC[C@]23COC[C@H]2CN(c2ncccn2)C3)n1` stands -0.382%.

As to `NC(=O)N1CCc2cc(C(=O)O)c(-c3ccsc3)nc2CC1`, the Percent Effect was -4.21%. Under `Cc1cccc(CN2CCC[C@@H]3CN(C(=O)c4ccco4)C[C@@H]32)n1` stands 0.174%; under `COCCN1CCC(NCc2cc(F)ccc2F)C1` (stereo unspecified), 12.2%; under `O=C1CC[C@H]2CN(Cc3ccc(Cl)s3)CC[C@H]2N1CCc1c[nH]cn1`, 0.411%. For the compound `CC(C)NC(=O)N(C)C(c1cccc(F)c1)c1ccccn1` (stereo unspecified), the Percent Effect was -3.48%. Under `CC(C)N1[C@H](CN2CCCC2)C[C@@H]2CN(C(=O)c3ccoc3)CC[C@@H]21` stands 0.0969%; under `CCn1c(C(=O)N2CCN(C(=O)NC(C)C)CC2)cc2ccccc21`, 0.24%; under `CCN(c1ccc(C(=O)N2CCCC2c2cnn(C)c2)cn1)C(C)C` (stereo unspecified), 64.8%.

As for `c1ccc(Cn2cc(CNCC3CNc4ccnn4C3)cn2)cc1` (stereo unspecified), the Percent Effect was 62.4%.

On to `COc1ccccc1C1(C(=O)NCCN2CCCCC2)CCOCC1`, for which the Percent Effect was 73.8%. The result for `COc1c(CNC2CCN(c3ncccn3)CC2)c(C(C)C)nn1C` reads 1.66%. As for `CO[C@@H]1CC[C@H]2[C@H]1OCCN2CCOCc1ccccc1`, the Percent Effect turned out to be -7.44%. Turning to `CCCNCc1ccc(-c2ccnc3[nH]ccc23)cc1`, the Percent Effect is -1.02%. For `O=C1CO[C@@H]2CN(S(=O)(=O)c3ccccc3)C[C@H]2N1CC1CC1`, the Percent Effect worked out at 4.3%.

Turning to `O=C(C1CC1)N1CC[C@H]2[C@@H]1CCC(=O)N2c1ccccc1`, the Percent Effect is 6.13%.

Take `CC(C)(C)c1nc(CN2CCC(c3ccnn3CCO)CC2)no1`: the Percent Effect amounted to 23.6%. `NCCN1C(=O)CC[C@H]2CN(Cc3ccc4occc4c3)CC[C@H]21`: the Percent Effect is 1.29%. Under `c1ccc(CN2C[C@H]3CCC[C@@]3(COCC3CC3)C2)nc1` stands -0.775%.

For the compound `CCCN1CCCN(c2ccc(-n3ccc(C)n3)nn2)CC1`, the Percent Effect is -6%. Regarding `COCCN1CCC(NCc2cccc(F)c2)C1` (stereo unspecified), the Percent Effect was determined as -5.04%. As for `Cc1cnn(CC2CCCN2Cc2nnc(C(C)C)o2)c1` (stereo unspecified), the Percent Effect came to 60.5%. As to `CCN(CC)CC(=O)N(C)C(c1cccc(F)c1)c1ccccn1` (stereo unspecified), the Percent Effect turned out to be 0.435%. The result for `C=Cn1cc(CN2CCC(c3ncc(Cl)cc3S(C)(=O)=O)CC2)c(C)n1` reads -5.42%. The result for `N#Cc1ccc(S(=O)(=O)NC(=O)C2CC(c3ccccc3)=NO2)cc1` (stereo unspecified) reads 0.0809%; that for `CC(C)OCCCNC(=O)CS(=O)(=O)Cc1ccc(Cl)cc1`, 75.4%. Turning to `Cc1nn(C)c2c(=O)n(CC(=O)NCCC3=CCCCC3)ccc12`, the Percent Effect is 2.33%. On to `CN(Cc1cccnc1)C[C@H]1OC[C@@H]2CCN(C(=O)C3CC3)C[C@@H]21`, for which the Percent Effect was -1.23%.

Take `CN(Cc1nnc2n1CCC2)C(=O)c1ccc2c(c1)OCCO2`: the Percent Effect amounted to 69.5%. As to `Cc1ccc(-c2nnc(CN3CCCCC3Cn3cncn3)o2)cc1` (stereo unspecified), the Percent Effect amounted to 3.48%.

In the case of `CCS(=O)(=O)N1CCC[C@]2(C(=O)N(C)C)CN(c3ccccn3)C[C@@H]2C1`, the Percent Effect was -1.99%.

On to `c1coc(CN2CC[C@H]3O[C@@H](COCC4CC4)CC[C@H]32)c1`, for which the Percent Effect was -3.59%. Under `Cc1cccc(CN2CC[C@@H]3[C@@H]2CCN3C(=O)c2cc(C)on2)n1` stands -0.968%; under `Cn1cc(CCN2CCOC(CNc3cccnn3)C2)cn1` (stereo unspecified), 66%; under `CCn1cnnc1CNC(=O)NC(c1cccs1)C1CCCC1` (stereo unspecified), 55.9%.

`N#Cc1cn[nH]c1NCc1cc(Cl)cc(Cl)c1O`: the Percent Effect was 8.64%. On to `Cc1ccccc1CNC(=O)N1C[C@H]2C[C@H](C(=O)N3CCCC3)[C@@H](C1)O2`, for which the Percent Effect is -2.16%. As for `c1cncc(CN2CC[C@H]3O[C@@H](COCC4CCOCC4)CC[C@H]32)c1`, the Percent Effect is -0.469%.

For the compound `c1ccc(CCN2CCOC(CNc3cccnn3)C2)nc1` (stereo unspecified), the Percent Effect was -2.61%. Take `C[C@H]1C[C@H]2CN(C(=O)CC3CC3)CC[C@H]2O1`: the Percent Effect was 2.03%. The result for `c1ccc(NC[C@@H]2CCC[C@@H]3CN(Cc4cc[nH]n4)C[C@@H]32)nc1` reads -8.1%; that for `O=C(CC1CC1)N1CCO[C@H]2[C@H](OCCCn3cccn3)CC[C@@H]21`, -5.05%. Under `CC(C(=O)NCc1ccc(N2CCCCCC2)nc1)S(C)(=O)=O` (stereo unspecified) stands -1.98%; under `Cc1noc(CN(Cc2cccs2)C2CCS(=O)(=O)C2)n1` (stereo unspecified), -5.5%; under `O=C(O)CCC(=O)N1CCC(c2noc3cc(F)ccc23)CC1`, 1.33%. As for `CCCN1CCCC2(CCN(Cc3noc(C4CCCC4)n3)C2)C1=O` (stereo unspecified), the Percent Effect came to 7.84%. On to `Cc1ccccc1C1(C(=O)NCCN2CCCC2)CCOCC1`, for which the Percent Effect was found to be 1.49%.

On to `Cc1nc(C)c(CNC[C@@]2(COc3cccnc3)C[C@@H](O)[C@@H](O)C2)s1`, for which the Percent Effect was -10.4%. Regarding `Cc1cc(C)n(CC2CCCN2C(=O)c2c(C)noc2C)n1` (stereo unspecified), the Percent Effect worked out at 66.8%. Under `Cc1ncsc1CN1C[C@@H]2COC[C@]2(C(=O)NCC2CC2)C1` stands 0.881%; under `Cc1c[nH]c(CN2CC[C@@]3(O)CCN(C(=O)C4CCC4)C[C@H]3C2)n1`, 1.37%; under `Cn1cc(CN2CCO[C@H]3CN(Cc4ccco4)C[C@H]32)cn1`, -5.69%. The result for `Cc1ccc(CN2C[C@H](N3CCOCC3)[C@@H]3OCCC[C@@H]32)o1` reads -6.03%; that for `Cn1nc(C#N)c2c1CN(C(=O)c1ccco1)CCC2`, 50.1%.
